The source made the active and inactive calls. Rule for the calls: active = hit-call score of the fitted dose curve at least 0.9, where 1 is the maximum; inactive = score below 0.9.

Usually AC50 stands for the midpoint of the concentration-response curve, whichever way the signal moves.

Read-out in assay [1]: C-C motif chemokine 2 (Homo sapiens) (UniProt P13500)
The experiment in a line: BSK_KF3CT_MCP1: BioMAP Diversity Plus: KF3CT Assay for Monocyte Chemoattractant Protein 1 (MCP1/CCL2) Biomarker Activity (AID 2283073). Particulars: primary human keratinocytes with fibroblasts; actives raise or lower the signal. In a few lines:
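KF3CT skin co-culture (keratinocytes/foreskin fibroblasts), 24 h post-dose; MCP-1 by ELISA; gain/loss of signal fit bidirectionally vs DMSO baseline.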

Read-out in assay [2]: Matrix Metallopeptidase 9 (MMP9), MMP9 (gene 4318)
Description: BSK_KF3CT_MMP9: BioMAP Diversity Plus: KF3CT Assay for Matrix Metallopeptidase 9 (MMP9) Biomarker Activity (AID 2283074).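 For AC50: MMP9 protein level quantified by ELISA in the co-culture.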 The conditions noted are these: primary human keratinocytes with fibroblasts; actives raise or lower the signal. In a few lines: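 Human keratinocyte and foreskin fibroblast co-culture exposed to chemicals for 24 h; MMP9 biomarker measured by ELISA, bidirectional fitting relative to DMSO; cytotoxicity tracked by SRB total protein staining in parallel cultures.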

Read-out in assay [3]: urokinase plasminogen activator (uPA), PLAU (gene 5328)
The experiment in a line: BSK_KF3CT_uPA: BioMAP Diversity Plus: KF3CT Assay for urokinase plasminogen activator (uPA) Biomarker Activity (AID 2283075). The conditions noted are these: primary human keratinocytes with fibroblasts; actives raise or lower the signal. In outline: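 Primary human keratinocyte/foreskin fibroblast co-culture exposed to chemical; uPA measured by ELISA at 24 h. Bidirectional fit versus DMSO, with parallel SRB total-protein staining for cytotoxicity.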

Read-out in assay [4]: CD40, CD40 (gene 958)
Description: BSK_LPS_CD40: BioMAP Diversity Plus: LPS Assay for CD40 Biomarker Activity (AID 2283076). Particulars: primary human HUVEC with PBMC; actives raise or lower the signal. In outline: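 ELISA readout of CD40 in HUVEC/PBMC co-culture (BSK_LPS system), 24 h post-dosing; bidirectional curve fit, DMSO baseline; parallel SRB total-protein staining for cytotoxicity.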

Read-out in assay [5]: E-selectin (Homo sapiens) (UniProt P16581)
Description: BSK_LPS_Eselectin: BioMAP Diversity Plus: LPS Assay for Eselectin Biomarker Activity (AID 2283077). The conditions noted are these: primary human HUVEC with PBMC; actives raise or lower the signal. In a few lines: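 ELISA readout of E-selectin, 24 h post-dose, HUVEC + PBMC co-culture (LPS system). Gain or loss of signal vs DMSO baseline, bidirectional fit.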

Read-out in assay [6]: Interleukin-8 (IL8), CXCL8 (gene 3576)
Description: BSK_LPS_IL8: BioMAP Diversity Plus: LPS Assay for Interleukin-8 (IL8) Biomarker Activity (AID 2283078). The conditions noted are these: primary human HUVEC with PBMC; actives raise or lower the signal. In outline: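 HUVEC + PBMC co-culture, LPS-activated; test chemicals dosed, IL-8 read by ELISA at 24 h. Bidirectional curve fit vs DMSO baseline (gain or loss of signal).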

The nature of assay [7]: BSK_LPS_SRB: Viability Assessment in the BioMAP Diversity Plus: LPS Assay (AID 2283079).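 Note: total protein by sulforhodamine B absorbance as a cytotoxicity measure; measured one day after compound addition; fitted in both directions against DMSO so loss or gain of signal counts.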 Particulars: primary human HUVEC with PBMC. In a few lines: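 HUVEC + PBMC co-culture, LPS-stimulated; compound 24 h. 10% TCA fix, 0.1% SRB stain, A560. Bidirectional fit vs DMSO.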
Read-out in assay [8]: Interleukin-1 alpha (IL1a), IL1A (gene 3552)
The experiment in a line: BSK_LPS_IL1a: BioMAP Diversity Plus: LPS Assay for Interleukin-1 alpha (IL1a) Biomarker Activity (AID 2283080). The conditions noted are these: primary human HUVEC with PBMC; actives raise or lower the signal. In a few lines:
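HUVEC/PBMC co-culture, LPS system; 24 h after dosing; IL-1a by ELISA; gain or loss of signal fitted bidirectionally vs DMSO baseline.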

Read-out in assay [9]: Monocyte Chemoattractant Protein-1 (MCP1), CCL2 (gene 6347)
Description: BSK_LPS_MCP1: BioMAP Diversity Plus: LPS Assay for Monocyte Chemoattractant Protein-1 (MCP1) Biomarker Activity (AID 2283081).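 For AC50: secreted MCP-1 protein quantified by ELISA in culture supernatant.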 The conditions noted are these: primary human HUVEC with PBMC; actives raise or lower the signal. In a few lines: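 ELISA read-out of MCP-1 after 24 h chemical dosing of a human umbilical vein endothelial cell/peripheral blood mononuclear cell co-culture stimulated with LPS. Gain or loss of signal fitted relative to DMSO controls.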

Assay [10] is described as follows: BSK_LPS_PGE2: BioMAP Diversity Plus: LPS Assay for Prostaglandin E2 (PGE2) Biomarker Activity (AID 2283082).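 For AC50: secreted prostaglandin E2 measured by ELISA in LPS-stimulated co-culture.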 Particulars: primary human HUVEC with PBMC; actives raise or lower the signal. In a few lines:
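Endpoint derived from bidirectional curve fitting versus DMSO of ELISA-measured PGE2 in LPS-stimulated human primary vascular co-culture (HUVEC with PBMC) harvested at 24 h.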

Read-out in assay [11]: Macrophage colony-stimulating factor (MCSF), CSF1 (gene 1435)
Description: BSK_LPS_MCSF: BioMAP Diversity Plus: LPS Assay for Macrophage colony-stimulating factor (MCSF) Biomarker Activity (AID 2283083). The conditions noted are these: primary human HUVEC with PBMC; actives raise or lower the signal. In outline:
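HUVEC + PBMC co-culture (human primary), 24 h post-dose; M-CSF by ELISA; gain/loss of signal fitted bidirectionally vs DMSO baseline.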

Read-out in assay [12]: Tissue Factor, F3 (gene 2152)
The experiment in a line: BSK_LPS_TissueFactor: BioMAP Diversity Plus: LPS Assay for Tissue Factor Biomarker Activity (AID 2283084). The conditions noted are these: primary human HUVEC with PBMC; actives raise or lower the signal. In a few lines:
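HUVEC/PBMC co-culture, LPS-activated; CD142 ELISA read 24 h post-dose; bidirectional curve fit vs DMSO negative control.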

Read-out in assay [13]: Tumor necrosis factor (Homo sapiens) (UniProt P01375)
Description: BSK_LPS_TNFa: BioMAP Diversity Plus: LPS Assay for Tumour Necrosis Factor alpha (TNFa) Biomarker Activity (AID 2283085). The conditions noted are these: primary human HUVEC with PBMC; actives raise or lower the signal. In a few lines: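 Primary human vascular co-culture of HUVEC and PBMC; TNFa ELISA 24 h after treatment, analysed as increase or decrease relative to DMSO control.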

Read-out in assay [14]: Vascular cell adhesion molecule 1 (VCAM1), VCAM1 (gene 7412)
The experiment in a line: BSK_LPS_VCAM1: BioMAP Diversity Plus: LPS Assay for Vascular cell adhesion molecule 1 (VCAM1) Biomarker Activity (AID 2283086). The conditions noted are these: primary human HUVEC with PBMC; actives raise or lower the signal. In a few lines: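 Primary human vascular co-culture (umbilical vein endothelium plus PBMC) stimulated with LPS received chemical; 24 h later VCAM-1 was read by ELISA. Overt cytotoxicity was assessed by sulforhodamine B staining of parallel cultures at the same time point.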

Read-out in the next assay: CD38, CD38 (gene 952)
Description: BSK_SAg_CD38: BioMAP Diversity Plus: SAg Assay for CD38 Biomarker Activity (AID 2283087). The conditions noted are these: primary human HUVEC with PBMC; actives raise or lower the signal. In a few lines:
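Fluorescence ELISA of cell-surface CD38 served as the read-out, with either increase or decrease fitted against DMSO controls. Cells were a human umbilical vein endothelium plus PBMC co-culture under SEB/TSST-1 stimulation, measured 24 h after dosing.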

Read-out in assay [15]: CD40, CD40 (gene 958)
The experiment in a line: BSK_SAg_CD40: BioMAP Diversity Plus: SAg Assay for CD40 Biomarker Activity (AID 2283088). Particulars: primary human HUVEC with PBMC; actives raise or lower the signal. In a few lines: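 HUVEC/PBMC co-culture, 24 h post-dose; CD40 by ELISA, fluorescence intensity; bidirectional fit vs DMSO negative control.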

Read-out in the next assay: CD69, CD69 (gene 969)
Description: BSK_SAg_CD69: BioMAP Diversity Plus: SAg Assay for CD69 Biomarker Activity (AID 2283089).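 For AC50: cell surface CD69 protein quantified by ELISA with fluorescence detection.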 The conditions noted are these: primary human HUVEC with PBMC; actives raise or lower the signal. In a few lines: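 ELISA, fluorescence read-out: CD69 on human umbilical vein endothelial cell + PBMC co-culture, 24 h post-dosing. Gain or loss of signal fitted bidirectionally against DMSO baseline.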

Read-out in assay [16]: Monocyte Chemoattractant Protein-1 (MCP1), CCL2 (gene 6347)
Description: BSK_SAg_MCP1: BioMAP Diversity Plus: SAg Assay for Monocyte Chemoattractant Protein-1 (MCP1) Biomarker Activity (AID 2283090). Particulars: primary human HUVEC with PBMC; actives raise or lower the signal. In a few lines:
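MCP-1 levels in the endothelial–PBMC SAg co-culture were quantified by ELISA at 24 h post-dosing; both increases and decreases versus DMSO scored. Cytotoxicity monitored by SRB total protein in parallel cultures.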

Read-out in assay [17]: E-selectin (Homo sapiens) (UniProt P16581)
The experiment in a line: BSK_SAg_Eselectin: BioMAP Diversity Plus: SAg Assay for Eselectin Biomarker Activity (AID 2283091). The conditions noted are these: primary human HUVEC with PBMC; actives raise or lower the signal. In a few lines:
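E-selectin ELISA readout at 24 h post-dosing in human umbilical vein endothelial cell/PBMC co-culture; gain or loss of signal fitted relative to DMSO baseline.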

Read-out in assay [18]: Monokine induced gamma interferon (MIG), CXCL9 (gene 4283)
Description: BSK_SAg_MIG: BioMAP Diversity Plus: SAg Assay for Monokine induced gamma interferon (MIG) Biomarker Activity (AID 2283092). The conditions noted are these: primary human HUVEC with PBMC; actives raise or lower the signal. In outline: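 ELISA readout of MIG/CXCL9; primary human umbilical vein endothelial cells co-cultured with peripheral blood mononuclear cells; 24 h post-dose; gain/loss fit vs DMSO baseline.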

Sequence of E-selectin (Homo sapiens) (P16581 whole entry, looked up): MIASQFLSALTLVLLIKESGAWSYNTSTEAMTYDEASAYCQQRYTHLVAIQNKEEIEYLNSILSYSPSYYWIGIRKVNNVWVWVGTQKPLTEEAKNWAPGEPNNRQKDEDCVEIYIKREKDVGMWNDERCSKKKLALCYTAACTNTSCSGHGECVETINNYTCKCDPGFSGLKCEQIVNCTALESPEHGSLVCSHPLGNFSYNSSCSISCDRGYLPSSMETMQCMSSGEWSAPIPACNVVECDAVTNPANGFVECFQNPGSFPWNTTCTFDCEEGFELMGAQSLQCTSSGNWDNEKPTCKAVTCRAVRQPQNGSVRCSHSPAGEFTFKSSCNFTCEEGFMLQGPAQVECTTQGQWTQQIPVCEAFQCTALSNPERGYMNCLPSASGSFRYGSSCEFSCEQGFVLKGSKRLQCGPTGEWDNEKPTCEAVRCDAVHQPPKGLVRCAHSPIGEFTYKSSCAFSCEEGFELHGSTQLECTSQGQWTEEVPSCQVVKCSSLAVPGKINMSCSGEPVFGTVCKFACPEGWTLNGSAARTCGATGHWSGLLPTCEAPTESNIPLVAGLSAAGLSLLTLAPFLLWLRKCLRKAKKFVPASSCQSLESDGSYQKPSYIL
Sequence of Tumor necrosis factor (Homo sapiens) (P01375 whole entry, looked up): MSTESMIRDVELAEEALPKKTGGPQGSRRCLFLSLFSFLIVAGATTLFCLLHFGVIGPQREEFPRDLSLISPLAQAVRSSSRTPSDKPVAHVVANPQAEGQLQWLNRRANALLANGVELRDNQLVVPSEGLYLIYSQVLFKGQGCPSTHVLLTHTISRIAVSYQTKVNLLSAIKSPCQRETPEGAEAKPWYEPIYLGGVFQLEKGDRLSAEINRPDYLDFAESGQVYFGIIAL

Turning to `O=C(OC1CCCCC1)c1ccccc1C(=O)OC1CCCCC1`, the outcome in assay [1], in assay [3] and in assay [10] was inactive. The AC50 is 9.72 µM (active) in assay [2]; 15.5 µM (active) with CD40, CD40 (gene 958) [4]; 20.9 µM (active) in assay [5]; 20.9 µM (active) in assay [6]; 20.9 µM (active) in assay [7]; 20.9 µM (active) in assay [8]. Besides, the AC50 is 27.9 µM (active) in assay [9]; 14.6 µM (active) in assay [11]; 20.9 µM (active) in [12]; 26.5 µM (active) in assay [13]; 20.9 µM (active) in [14]; 33.3 µM (active) with CD38, CD38 (gene 952). The AC50 with CD40, CD40 (gene 958) [15] is 20.9 µM (active); with CD69, CD69 (gene 969), 26.2 µM (active); in [16], 27.8 µM (active); in [17] it was 29.8 µM (active); in assay [18], 29.8 µM (active).

For the compound `O=C(O)C(Cl)(Cl)Cl`, the outcome in assay [1] is “inactive”; in [2], “inactive”; in [3], “inactive”; with CD40, CD40 (gene 958) [4], “inactive”; in [5], “inactive”; in [6], “inactive”. The result in [7], in assay [8], in assay [9], in assay [10], in assay [11] and in assay [12] was inactive. For the same compound, the outcome in assay [13] was “inactive”; in assay [14], “inactive”; with CD38, CD38 (gene 952), “inactive”; with CD40, CD40 (gene 958) [15], “inactive”; with CD69, CD69 (gene 969), “inactive”; in assay [16], “inactive”. Also, the outcome in [17] and in [18] was inactive.

Take `CCC(=O)C(CC(C)N(C)C)(c1ccccc1)c1ccccc1` (stereo not given): the outcome is “inactive” in assay [1]; “inactive” in [2]; “inactive” in assay [3]; “inactive” with CD40, CD40 (gene 958) [4]; “inactive” in assay [5]; “inactive” in assay [6]. Also, the result in assay [7], in assay [8], in [9], in assay [10], in [11] and in assay [12] was inactive. Moreover, the outcome in assay [13] is “inactive”; in [14], “inactive”; in the assay with CD38, CD38 (gene 952), “inactive”; in the assay with CD40, CD40 (gene 958) [15], “inactive”; in the assay with CD69, CD69 (gene 969), “inactive”; in assay [16], “inactive”. The result in [17] and in [18] was inactive.

Consider `CC(C)(C)c1cc(O)ccc1O`, for which the AC50 in assay [1] is 36 µM (active); in assay [2], 29.5 µM (active); in assay [3] it was 31.3 µM (active); in the assay with CD40, CD40 (gene 958) [4], 5.75 µM (active); in assay [5], 12.4 µM (active); in assay [6] it was 13.1 µM (active). Also, the AC50 in assay [7] is 28.5 µM (active); in [8], 14.5 µM (active); in assay [9], 13 µM (active); in assay [10] it was 5.94 µM (active); in assay [11], 12.1 µM (active); in [12] it was 20 µM (active). In addition, the AC50 was 9.38 µM (active) in [13]; 8.15 µM (active) in assay [14]; 8.22 µM (active) in the assay with CD38, CD38 (gene 952); 8.26 µM (active) in the assay with CD40, CD40 (gene 958) [15]; 5.54 µM (active) in the assay with CD69, CD69 (gene 969); 8.93 µM (active) in assay [16]. The values for the AC50 in assay [17] and in [18] were 5.56 µM (active) and 11.4 µM (active), respectively.

Turning to `CCOP(=S)(OCC)SCSP(=S)(OCC)OCC`, the outcome in assay [1] was “inactive”; in [2], “inactive”; in [3], “inactive”; with CD40, CD40 (gene 958) [4], “inactive”; in [5], “inactive”; in assay [6], “inactive”. Besides, the result in assay [7], in assay [8], in assay [9], in assay [10], in assay [12] and in assay [13] was inactive. The outcome is “inactive” in [14]; “inactive” with CD38, CD38 (gene 952); “inactive” with CD40, CD40 (gene 958) [15]; “inactive” with CD69, CD69 (gene 969); “inactive” in assay [16]; “inactive” in assay [18]. The figures for the AC50 in assay [11] and in assay [17] were 2.72 µM (active) and 15.2 µM (active), respectively.
